Assay [1] in a line: NCATS anti-infectives library activity on HEK293 viability as a counter-qHTS vs the C. elegans viability qHTS (AID 1745854).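 Also: HEK293 cells exposed to compounds for 24 hr before the viability read.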 Also: potency is read from the fitted curve at half-maximal effect. Conditions: HEK293 viability counter-screen; series mostly up to 41.8 µM. Summed up:
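Compound titrations (final up to 41.7 uM) were incubated with HEK293 cells for 24 hr at 37C under 5% CO2. Viable cells were quantified with CellTiter-Glo after 10 min at ambient temperature.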
(In qHTS, concentration-response curves come from the screen itself.)

Assay [2] concerns the target Catechol O-methyltransferase (Homo sapiens) (UniProt P21964). Briefly: Confirmatory Screen for Target Class Profiling of Small Molecule Inhibitors of Methyltransferases (AID 1745852; calls by dose curve; also: potency is read from the fitted curve at half-maximal effect; as to activity change, negative = inhibition: % is scaled to controls: 0 for no effect and ±100 for the full control effect). The settings on record: MTase-Glo luminescence, SAH detection, recombinant enzyme; measured here: COMT max response; stronger effect = lower value.
The target of assay [3] is Guanidinoacetate N-methyltransferase (Homo sapiens) (UniProt Q14353). The assay is described as above. Conditions: MTase-Glo luminescence, SAH detection, recombinant enzyme; activity change, negative = inhibition: at 57.3 µM (top of the series) unless noted; series mostly up to 57.3 µM.
In assay [4] the target is Nicotinamide N-methyltransferase (Homo sapiens) (UniProt P40261). The description is as above. Conditions: MTase-Glo luminescence, SAH detection, recombinant enzyme; measured here: NNMT max response; stronger effect = lower value.
Sequence of Nicotinamide N-methyltransferase (Homo sapiens) (P40261 whole entry, looked up): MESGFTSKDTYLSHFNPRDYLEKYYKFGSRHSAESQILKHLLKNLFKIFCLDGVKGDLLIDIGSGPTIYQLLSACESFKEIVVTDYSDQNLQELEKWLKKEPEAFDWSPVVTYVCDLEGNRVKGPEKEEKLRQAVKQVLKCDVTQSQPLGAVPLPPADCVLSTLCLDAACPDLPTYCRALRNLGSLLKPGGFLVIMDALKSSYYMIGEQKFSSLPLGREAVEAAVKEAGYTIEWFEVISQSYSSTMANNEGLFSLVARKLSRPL
Assay [5] addresses Phenylethanolamine N-methyltransferase (Homo sapiens) (UniProt P11086). Described as above. Conditions: MTase-Glo luminescence, SAH detection, recombinant enzyme; measured here: PNMT max response; stronger effect = lower value.
Assay [6] can be described thus: qHTS drug screen for cell cycle checkpoint inhibitors in PARPi-resistant BRCA-mutant ovarian cancer cell lines. (AID 1963452; calls by dose curve). The settings on record: PEO1/OlaR viability, CellTiter-Glo luminescence, 96 h, stronger effect = lower value. Summed up: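 PEO1, PEO4 and PEO1/OlaR ovarian cancer cells, 600 per well, exposed 96 h at 37C to a dilution series. Viability read by CellTiter-Glo luminescence, normalized to DMSO and empty wells; activity summarized as Z-AUC.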

Assay [7] addresses Cytochrome P450 1A2 (Homo sapiens) (UniProt P05177). Briefly: p450-cyp1a2 (AID 410; calls by dose curve;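 also: -100% = full effect of reference inhibitor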). Conditions: recombinant CYP1A2, luciferin-ME demethylation, luminescence; series mostly up to 57 µM. The method in brief:
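Read-out is luminescence from luciferin produced by CYP1A2 demethylation of Luciferin-ME (100uM, at Km). Detection reagent stopped the 60 min NADPH-dependent reaction; signals were normalized to 57 uM furafylline.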

Assay [8] is described as follows: NFAT Signaling Pathway (AID 444; active = well fitted curve in either direction with a large enough effect, not every such curve was filed as active;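 also: carbachol stimulus at about its EC50 of 1 µM final; % is scaled to controls: 0 for no effect and ±100 for the full control effect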). The settings on record: Jurkat NFAT-bla M1, carbachol, beta-lactamase ratio, 5 h; at 7.69 µM (top of the series) unless noted. The method in brief: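 Jurkat cells carrying an NFAT-driven β-lactamase reporter and co-transfected muscarinic M1 receptor were treated with compound plus carbachol (1 uM final, an EC50 level) for 5 h at 37 °C. CCF4 loading followed for 1 h at RT; 460/530 nm ratio gave %activity.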

In assay [9] the target is Glucocorticoid receptor (Homo sapiens) (UniProt P04150). Briefly: GR-GFP Redistribution (AID 450;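 active = compounds whose dose series gives a full or clear partial fitted curve of increased nuclear translocation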; also: potency is read from the fitted curve at half-maximal effect). The settings on record: U2OS GR-GFP nuclear translocation, laser cytometry, 2 h.
Sequence of Glucocorticoid receptor (Homo sapiens) (P04150 whole entry, looked up, the tested form may be a part): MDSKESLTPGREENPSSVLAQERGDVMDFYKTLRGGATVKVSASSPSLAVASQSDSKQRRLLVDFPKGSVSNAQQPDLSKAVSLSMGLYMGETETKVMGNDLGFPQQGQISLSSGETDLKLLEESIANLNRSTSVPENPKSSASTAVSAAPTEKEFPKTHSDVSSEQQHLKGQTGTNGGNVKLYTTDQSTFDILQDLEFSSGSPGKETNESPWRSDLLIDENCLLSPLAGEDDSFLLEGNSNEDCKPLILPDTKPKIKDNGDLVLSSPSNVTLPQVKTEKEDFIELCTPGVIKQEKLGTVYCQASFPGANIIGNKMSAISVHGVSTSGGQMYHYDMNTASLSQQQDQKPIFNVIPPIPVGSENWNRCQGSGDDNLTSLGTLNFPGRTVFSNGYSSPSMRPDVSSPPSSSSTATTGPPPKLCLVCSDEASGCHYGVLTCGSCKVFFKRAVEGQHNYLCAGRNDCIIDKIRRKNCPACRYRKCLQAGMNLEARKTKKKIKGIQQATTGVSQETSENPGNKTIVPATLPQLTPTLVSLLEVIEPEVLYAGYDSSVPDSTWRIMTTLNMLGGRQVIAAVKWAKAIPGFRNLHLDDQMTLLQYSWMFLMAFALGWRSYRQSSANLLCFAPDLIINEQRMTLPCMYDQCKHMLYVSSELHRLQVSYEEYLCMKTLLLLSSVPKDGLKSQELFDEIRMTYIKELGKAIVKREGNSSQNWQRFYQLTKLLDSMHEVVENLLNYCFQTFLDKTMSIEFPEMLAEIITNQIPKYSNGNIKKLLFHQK
Assay [10] shares this target. Briefly: GR-EFC Redistribution (AID 451; calls by dose curve; also: potency is read from the fitted curve at half-maximal effect). The settings on record: CHO-K1 GR-EFC translocation, beta-gal luminescence, 2 h. Summed up: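 CHO-K1 cells stably expressing nuclear-localized β-gal enzyme acceptor and GR fused C-terminally to the enzyme donor fragment; ligand-driven nuclear translocation restores β-gal by complementation. Compounds titrated up to 46 uM final, 2 h at 37 °C; luminescence read.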

The target of assay [11] is 3',5'-cyclic-AMP phosphodiesterase 4B (Homo sapiens) (UniProt Q07343). Briefly: qHTS Assay for Inhibitors of PDE-IV (AID 607; active = well fitted activation curve with a large enough effect in the main read-out, with a control signal flat, not every such curve was filed as active; also: % of control where 0% means no effect). Conditions: HEK293 ACTOne CNG channel cells, membrane potential fluorescence; series mostly up to 22.9 µM. The method in brief:
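Cell-based read-out of cAMP via a modified cyclic nucleotide-gated channel and membrane potential dye (535/590 nm) in HEK293 cells expressing PDE4 endogenously. Compounds tested up to 22.9 uM final; 100 uM RO 20-1724 reference.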

In assay [12] the target is Guanine nucleotide-binding protein G(i) subunit alpha-1 (Homo sapiens) (UniProt P63096). Briefly: qHTS Assay for Inhibitors of RGS12 GoLoco Motif Activity (Green Fluorophore) (AID 879).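 Also: 0% = labeled peptide with Gαi1 and full inhibition = labeled peptide alone without protein; negative values mean loss of peptide binding seen as reduced polarization.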 The settings on record: Galphai1/FITC-RGS12 GoLoco peptide, fluorescence polarization; series mostly up to 57.1 µM. The method in brief: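 A drop in FITC polarization marked displacement of the FITC-tagged RGS12 GoLoco peptide (10 nM) from Gαi1 (50 nM). Compounds were incubated 10 min at room temperature in Tris pH 7.5 buffer containing 150 mM NaCl, 0.1 mM GDP and 0.05% NP40; unlabeled peptide titration served as control.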
Sequence of Guanine nucleotide-binding protein G(i) subunit alpha-1 (Homo sapiens) (P63096 whole entry, looked up): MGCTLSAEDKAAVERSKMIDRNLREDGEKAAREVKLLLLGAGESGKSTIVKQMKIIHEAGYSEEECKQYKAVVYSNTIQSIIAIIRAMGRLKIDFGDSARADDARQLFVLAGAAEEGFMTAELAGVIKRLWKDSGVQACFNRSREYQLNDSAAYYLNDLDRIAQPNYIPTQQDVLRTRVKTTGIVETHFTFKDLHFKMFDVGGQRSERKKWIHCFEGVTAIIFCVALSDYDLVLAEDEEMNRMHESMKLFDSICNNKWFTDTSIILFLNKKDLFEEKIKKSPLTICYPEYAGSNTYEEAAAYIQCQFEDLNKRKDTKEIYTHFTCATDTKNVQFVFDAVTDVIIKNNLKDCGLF

Assay [13] addresses Cytochrome P450 3A4 (Homo sapiens) (UniProt P08684). Briefly: qHTS Assay for Activators of Cytochrome P450 3A4 (AID 885). Also: nearly all actives have a fitted effect of over 65% in size. Conditions: recombinant CYP3A4, Luciferin-PPXE luminescence, 60 min; series mostly up to 57.1 µM. Summed up:
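Luminescent readout of luciferin formed from 25 uM Luciferin-PPXE (KM level) by 20 nM CYP3A4 in 200 mM KPO4, with 60 min NADPH-driven reaction at room temperature after 10 min compound exposure. Ketoconazole (57 uM) defined 100% inhibition.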

Assay [14] can be described thus: qHTS Assay for Identification of Small Molecule Antagonists for NFkB Signaling Pathway (AID 895; active = well fitted inhibition curve with a large enough effect in the signal ratio, with a control signal flat, not every such curve was filed as active; the % refers to the signal ratio; also: potency is read from the fitted curve at half-maximal effect). The settings on record: NFkB beta-lactamase reporter cells, FRET ratio 460/530; stimulated with 10 pM TNF alpha. Summed up: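 NFkB-bla ME-180 cervical carcinoma cells with beta-lactamase reporter under NFkB response element; compounds added, then TNF alpha at 10 pM final (EC50), 5 h at 37 C. LiveBLAzer substrate 2 h, room temperature; emission 460/530 nm at 405 nm excitation.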

Assay [15] concerns the target Muscarinic acetylcholine receptor M1 (Rattus norvegicus) (UniProt P08482). Briefly: qHTS Assay for Antagonists of Acetylcholine Muscarinic M1 Receptor: Kinetic Measurement of Intracellular Calcium Response (AID 943).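 Also: Fluo-4 calcium signal as peak divided by basal fluorescence over 4 min; nearly all actives have a fitted effect of over 75% in size.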 The settings on record: M1-expressing cells, kinetic intracellular calcium fluorescence; series mostly up to 35.3 µM. The method in brief:
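Quantitative HTS in CHO-M1 (rat receptor) cells: 10 min compound exposure ahead of 100 nM carbachol, Fluo-4 fluorescence followed 4 min, value expressed as peak-to-basal ratio.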

The target of assay [16] is Pyruvate kinase (Leishmania mexicana) (UniProt Q27686). Briefly: qHTS Validation Assay for Inhibitors of Leishmania Mexicana Pyruvate Kinase (AID 945).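 Also: 0% = DMSO only neutral control wells.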 Conditions: purified L. mexicana pyruvate kinase, enzyme activity, E451W mutant enzyme; series mostly up to 57.5 µM. The method in brief:
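Mutant LmPYK (E451W), 0.2 nM, plus 0.5 mM PEP and 0.1 mM ADP in 50 mM imidazole pH 7.2 containing 0.01% Tween 20 and 0.05% BSA. Incubated 1 h at room temperature; luminescence via PKLight, normalized to DMSO.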

For assay [17], the target named is Pyruvate kinase PKM (Homo sapiens) (UniProt P14618). Briefly: qHTS Assay for Activators of Human Muscle Pyruvate Kinase (AID 954; active = well fitted curve in the direction sought with a large enough effect, not every such curve was filed as active;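 also: 0% = uninhibited enzyme and -100% = no enzyme or full thiadiazolimine inhibition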). The settings on record: purified human muscle pyruvate kinase, luciferase-coupled luminescence, 1 h; series mostly up to 57.5 µM. Summed up:
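ATP production by PKM2 detected via luciferase luminescence after 1 h room-temperature reaction (0.1 nM enzyme, PEP at Km 0.5 mM, ADP 0.1 mM, pH 7.2 imidazole buffer). Inhibition scaled to no-enzyme control; activation referenced to 0.3 nM enzyme wells.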

The target of assay [18] is Alpha-galactosidase A (Homo sapiens) (UniProt P06280). Briefly: Counterscreen for Glucocerebrosidase Inhibitors: qHTS Assay for Human alpha-Galactosidase at pH 4.5 (AID 992). Also: 0% is about no effect. Conditions: purified enzyme, fluorogenic substrate; series mostly up to 76.9 µM. Summed up: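 Fluorogenic 1536-well qHTS at pH 4.5 (citrate, Tween-20): 2 nM enzyme, 80 uM 4-MU-alpha-galactoside, 20 min room temperature, NaOH/glycine stop. Titration 0.7 nM to 77 uM, data normalized to no-enzyme and full-activity controls, Hill-fitted AC50.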
Sequence of Alpha-galactosidase A (Homo sapiens) (P06280 whole entry, looked up): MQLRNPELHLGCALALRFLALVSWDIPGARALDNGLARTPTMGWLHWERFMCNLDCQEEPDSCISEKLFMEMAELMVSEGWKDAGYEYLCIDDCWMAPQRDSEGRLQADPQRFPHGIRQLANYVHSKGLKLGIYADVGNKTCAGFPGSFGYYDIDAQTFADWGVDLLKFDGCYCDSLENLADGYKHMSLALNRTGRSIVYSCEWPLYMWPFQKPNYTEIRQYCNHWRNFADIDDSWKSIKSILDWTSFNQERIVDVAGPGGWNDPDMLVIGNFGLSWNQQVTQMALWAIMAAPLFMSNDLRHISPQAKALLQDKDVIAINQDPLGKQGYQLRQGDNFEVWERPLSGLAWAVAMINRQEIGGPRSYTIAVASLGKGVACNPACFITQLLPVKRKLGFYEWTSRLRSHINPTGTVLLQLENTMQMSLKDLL

In assay [19] the target is alpha-glucosidase (Oryza sativa, rice) (UniProt Q653V4). Briefly: Counterscreen for Glucocerebrosidase Inhibitors: qHTS Assay for Rice alpha-Glucosidase at pH 5.0 (AID 997).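 Also: 0% = full activity with enzyme and -100% = basal without enzyme.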 Conditions: rice alpha-glucosidase enzyme activity; series mostly up to 76.9 µM. The method in brief:
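Endpoint fluorogenic assay at pH 5.0: compounds (0.7 nM to 77 uM) titrated against 4 nM rice enzyme and 400 uM 4-MU-alpha-glucoside for 20 min at room temperature; NaOH/glycine stop, read ex 365/em 440 nm, Hill-fitted AC50.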

The target in assay [20] is Glutathione peroxidase 1 (Homo sapiens) (UniProt P07203). Briefly: Primary qHTS Assay for Inhibitors of Recombinant Selenoprotein Glutathione Peroxidase 1 (GPX1) (AID 1845191). Also: nearly all actives have a fitted effect of over 65% in size. The settings on record: recombinant GPX1, GR-coupled NADPH fluorescence, 15 min; series mostly up to 48.8 µM. The method in brief:
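GPX1 10 nM, GR 100 nM, GSH 1 mM, NADPH 0.5 mM, CHP 0.5 mM (final). 30-min cpd preincubation, RT. Ex340/Em450 read t=0, t=15 min.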

The results in this text go back to PubChem BioAssay (NCATS).

Structures are written as SMILES. Inconclusive results are not listed. Calls of active or inactive are those of the source. Unless noted, calls follow the shape of the dose curve; as a rule, active = well fitted curve in the direction sought with a large enough effect; inconclusive = small, poorly fitted or top-dose-only effect, or another doubt; inactive = no such curve, though single readings can be large; an effect the other way counts as inactive or inconclusive. Where only a bound is given, the exact number is not on record here.

Sequence of Phenylethanolamine N-methyltransferase (Homo sapiens) (P11086 whole entry, looked up): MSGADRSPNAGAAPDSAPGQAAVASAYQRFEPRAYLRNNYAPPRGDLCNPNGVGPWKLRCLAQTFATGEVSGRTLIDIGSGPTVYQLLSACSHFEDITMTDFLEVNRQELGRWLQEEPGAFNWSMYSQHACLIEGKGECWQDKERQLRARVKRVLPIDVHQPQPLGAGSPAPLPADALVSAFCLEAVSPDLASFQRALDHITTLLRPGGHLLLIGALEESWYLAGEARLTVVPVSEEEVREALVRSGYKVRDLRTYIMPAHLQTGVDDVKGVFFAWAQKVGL
Sequence of Catechol O-methyltransferase (Homo sapiens) (P21964 whole entry, looked up): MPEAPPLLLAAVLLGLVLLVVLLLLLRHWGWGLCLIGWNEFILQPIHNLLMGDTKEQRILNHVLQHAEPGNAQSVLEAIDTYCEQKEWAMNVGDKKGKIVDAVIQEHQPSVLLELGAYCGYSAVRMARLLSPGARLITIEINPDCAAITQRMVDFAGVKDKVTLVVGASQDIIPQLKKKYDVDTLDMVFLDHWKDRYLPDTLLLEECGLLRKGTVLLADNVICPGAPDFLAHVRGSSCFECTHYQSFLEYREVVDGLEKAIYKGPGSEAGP
Sequence of Muscarinic acetylcholine receptor M1 (Rattus norvegicus) (P08482 whole entry, looked up): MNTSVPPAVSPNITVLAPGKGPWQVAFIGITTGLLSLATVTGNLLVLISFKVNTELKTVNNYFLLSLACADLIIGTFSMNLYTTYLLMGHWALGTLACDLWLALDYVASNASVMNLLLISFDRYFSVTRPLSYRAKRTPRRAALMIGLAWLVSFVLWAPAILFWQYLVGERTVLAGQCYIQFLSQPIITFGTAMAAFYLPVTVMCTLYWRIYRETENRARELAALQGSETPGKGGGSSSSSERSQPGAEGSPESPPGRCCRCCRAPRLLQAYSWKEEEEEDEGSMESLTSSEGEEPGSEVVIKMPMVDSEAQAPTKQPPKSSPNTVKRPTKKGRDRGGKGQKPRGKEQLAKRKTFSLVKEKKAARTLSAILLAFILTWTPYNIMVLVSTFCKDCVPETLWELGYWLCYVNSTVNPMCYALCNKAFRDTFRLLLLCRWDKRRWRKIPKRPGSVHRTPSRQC
Sequence of Pyruvate kinase (Leishmania mexicana) (Q27686 2-499 E452W): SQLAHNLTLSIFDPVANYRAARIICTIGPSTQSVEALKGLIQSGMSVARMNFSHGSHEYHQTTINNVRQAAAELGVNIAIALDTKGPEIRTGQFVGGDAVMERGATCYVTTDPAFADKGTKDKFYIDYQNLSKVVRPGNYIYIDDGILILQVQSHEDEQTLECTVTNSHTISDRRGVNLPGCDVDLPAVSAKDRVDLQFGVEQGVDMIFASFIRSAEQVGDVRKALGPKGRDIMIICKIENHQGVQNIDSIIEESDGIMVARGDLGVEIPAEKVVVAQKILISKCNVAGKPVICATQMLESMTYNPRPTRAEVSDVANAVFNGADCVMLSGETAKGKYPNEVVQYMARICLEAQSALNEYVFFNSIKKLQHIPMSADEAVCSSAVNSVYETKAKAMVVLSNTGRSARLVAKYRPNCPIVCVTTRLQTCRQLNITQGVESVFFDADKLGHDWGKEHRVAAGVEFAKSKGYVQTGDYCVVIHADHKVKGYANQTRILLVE
Sequence of Pyruvate kinase PKM (Homo sapiens) (P14618 whole entry, looked up): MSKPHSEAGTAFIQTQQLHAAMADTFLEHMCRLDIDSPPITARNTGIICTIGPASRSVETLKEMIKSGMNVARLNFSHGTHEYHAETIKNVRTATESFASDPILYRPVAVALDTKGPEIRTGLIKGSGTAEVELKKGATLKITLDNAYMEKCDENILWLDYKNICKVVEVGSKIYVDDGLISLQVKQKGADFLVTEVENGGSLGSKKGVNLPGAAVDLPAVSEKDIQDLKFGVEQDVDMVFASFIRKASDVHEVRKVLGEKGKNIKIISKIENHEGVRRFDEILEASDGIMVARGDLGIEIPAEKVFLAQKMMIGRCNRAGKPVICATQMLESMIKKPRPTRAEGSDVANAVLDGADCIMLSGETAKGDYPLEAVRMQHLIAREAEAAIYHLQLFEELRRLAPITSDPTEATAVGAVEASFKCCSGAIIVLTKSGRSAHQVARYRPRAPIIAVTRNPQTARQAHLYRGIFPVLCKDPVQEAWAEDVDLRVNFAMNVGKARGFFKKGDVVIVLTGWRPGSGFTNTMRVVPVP
Sequence of Glutathione peroxidase 1 (Homo sapiens) (P07203 whole entry, looked up): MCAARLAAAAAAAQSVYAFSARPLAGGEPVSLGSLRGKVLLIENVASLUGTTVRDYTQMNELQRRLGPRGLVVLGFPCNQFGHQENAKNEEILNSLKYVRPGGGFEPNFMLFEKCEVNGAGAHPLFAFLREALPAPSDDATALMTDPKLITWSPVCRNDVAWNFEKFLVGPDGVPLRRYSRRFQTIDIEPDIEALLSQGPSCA
Sequence of 3',5'-cyclic-AMP phosphodiesterase 4B (Homo sapiens) (Q07343 whole entry, looked up): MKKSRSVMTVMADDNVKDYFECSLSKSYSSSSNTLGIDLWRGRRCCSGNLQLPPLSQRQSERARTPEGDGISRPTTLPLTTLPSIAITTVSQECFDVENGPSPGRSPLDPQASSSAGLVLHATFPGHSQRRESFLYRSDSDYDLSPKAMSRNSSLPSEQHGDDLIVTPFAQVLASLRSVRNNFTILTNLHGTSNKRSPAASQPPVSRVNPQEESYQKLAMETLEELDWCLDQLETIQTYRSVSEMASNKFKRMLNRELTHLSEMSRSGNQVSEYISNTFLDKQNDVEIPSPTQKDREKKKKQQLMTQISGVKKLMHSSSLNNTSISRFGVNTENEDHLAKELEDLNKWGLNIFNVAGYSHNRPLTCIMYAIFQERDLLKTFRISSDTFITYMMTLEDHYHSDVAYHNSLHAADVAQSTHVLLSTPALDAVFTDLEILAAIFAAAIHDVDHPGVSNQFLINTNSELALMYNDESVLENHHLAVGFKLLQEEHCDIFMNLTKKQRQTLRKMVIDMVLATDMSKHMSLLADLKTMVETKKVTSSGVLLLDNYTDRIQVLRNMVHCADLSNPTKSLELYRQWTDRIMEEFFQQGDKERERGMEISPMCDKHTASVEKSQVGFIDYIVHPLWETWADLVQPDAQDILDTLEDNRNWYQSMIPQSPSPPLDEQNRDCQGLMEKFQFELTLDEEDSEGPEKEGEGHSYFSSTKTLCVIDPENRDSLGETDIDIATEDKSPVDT

For `O=c1cc(-c2ccc(O)cc2)oc2cc(O)c(O)c(O)c12`, the Potency entry in [1] is “inactive”.
Take `NC(=O)c1cccc2[nH]c(-c3ccc([C@@H]4CCCN4)cc3F)nc12`: the activity is -9.14% in [2], -23.8% in [4] and -6.69% in [5]. Moreover, the activity change, negative = inhibition in assay [3] was -8.18%. Besides, in assay [1], the Potency entry is “inactive”. Moreover, the results for the Z-AUC in assay [6], in assay [6] (measured here: PEO1 parental Z-AUC) and in assay [6] (measured here: PEO4 Z-AUC) were -0.692 (inactive), -1.03 and -0.377, respectively.
Take `Cc1cn2nc([C@@H]3CCCCN3C(=O)c3cc(Cl)ccc3NS(C)(=O)=O)cc2nc1N1CC[C@H](N)C1`: in assay [1], the Potency entry was “inactive”.
The same measure, in the same setting: for `O=C(NCc1c(F)cc(F)cc1F)c1cn2c(c(O)c1=O)C(=O)N1C3CCC(C3)OC1C2` (stereo not given) the value was “inactive”.
On to `CS(=O)(=O)c1cc(-c2ccccc2)cc(S(=O)(=O)c2ccc(CN)s2)c1`, for which the Potency result in [1] is “inactive”.
Still for that read-out and setting: with `C/C(=N\NC(=O)C(NC(=O)c1ccccc1)c1n[nH]c(=O)c2ccccc12)c1cccc(Br)c1` (stereo not given) the entry was “inactive”; with `COc1cc(O)c(CC=C(C)C)c2c1C(=O)CC(c1ccc(O)cc1)O2` (stereo not given), “inactive”.
Take `O=c1c2ccccc2n2c(-c3cc(Cl)ccc3O)nnc2n1Cc1ccc(F)cc1`: the activity in [2] was -12.1%; in assay [4] it was -13.1%; in assay [5], -27.8%. Also, the Potency in [3] was 27.1 µM (active).
For the compound `O=[N+]([O-])c1ccc(S(=O)(=O)N2CCN(c3ccnc4cc(Cl)ccc34)CC2)c([N+](=O)[O-])c1`, the Potency in assay [1] was 10 µM (active).
As to `O=c1cc(O)cc(/C=C\c2ccc(O)c(O)c2)o1`, the Potency entry in [7], in assay [11], in assay [12] and in [15] was “inactive” throughout. Also, the activity change, negative = inhibition in [8] was -13.6% [at 38 µM] (inactive). Also, the Potency in assay [9] is > 46 µM (inactive); in assay [10], > 46 µM (inactive); in assay [14] it was 1.26 µM (active); in assay [3], 24.3 µM (active). For the same compound, the outcome in assay [13], in assay [16], in [17], in assay [18] and in [19] was “inactive” in each case. Moreover, the activity in assay [2] is 135%; in assay [4], -15.8%; in [5] it was -1.5%.
Regarding `S=C(S)O[C@H]1C[C@H]2C[C@@H]1[C@@H]1CCC[C@H]21`, the Potency entry in assay [1] was “inactive”.
On the same count and under the same terms, for `O=S(=O)(Cl)c1ccc(-c2ccccc2)cc1` the value was “inactive”; for `Cc1ccc(C2Nc3ccccc3C(=O)N2c2ccccc2)s1` (stereo not given), “inactive”.
Regarding `COc1ccc(C2CC(=O)c3cc(-c4nc(-c5cccc([N+](=O)[O-])c5)cs4)c(=O)n(-c4ccccc4N)c3C2)cc1` (stereo not given), the results for the activity in assay [2], in [4] and in assay [5] were -0.514%, -5.71% and -5.29%, respectively. Besides, the activity change, negative = inhibition in assay [3] was -4.17%. For the same compound, in assay [20], the Potency entry was “inactive”.
For the compound `COc1ccc(-c2sc(NC(=O)C(C)(C)C)nc2C)cc1S(=O)(=O)Nc1ccc(O)cc1`, the Potency entry in [1] was “inactive”.
`COc1ccc(-c2oc3cc(O)cc(O)c3c(=O)c2O)cc1`: the Potency result in assay [1] is “inactive”.
`CCCC1c2cccn2CCN1C(=O)Nc1cccc(Cl)c1C` (stereo not given): the figures for the activity in assay [2], in assay [4] and in assay [5] were -7.65%, -16% and -8.29%, respectively. Besides, in assay [3], the activity change, negative = inhibition was -4.33%.
